These results are taken from PubChem BioAssay AID2253 (Southern Research Specialized Biocontainment Screening …, 2010).

Each structure is given as a SMILES string. In all, about 2,200 compounds went through this assay and about 1,300 (59%) were called active. The rule behind the calls is not given here. The set was probably picked from earlier hits. Only a sample is shown. A call without a number means that no potency is given here. Potency and affinity values are given separately.

The nature of this assay: human monocytic cell viability reduction – S. typhimurium screen hits, cytotoxicity control for Salmonella PhoP regulon inhibitors, dose response (AID 2253). The settings on record: THP-1 viability, CellTiter-Glo luminescence, 72 h; series mostly up to 50 µM. In general terms: In ATP-based viability assays light output follows the ATP content of the culture.
For `CSc1nsc(SCC(=O)Nc2ccc(C(C)=O)cc2)n1`, the compound was classed as inactive.
Then `CCCc1nc2c(o1)CC(CC(C)SCC)CC2=O` (centres undefined), with “inactive”; and `Cc1cc(Oc2ccc(-c3nnc(-c4ccccc4)o3)cc2[N+](=O)[O-])ccc1Cl`, with “inactive”; and `C=CCOc1ccc(Br)cc1/C=N/O`, with “inactive”.
On to `CCOC(=O)CCCNC(=O)COC(=O)CCC(=O)c1ccc(F)cc1`, for which the call was inactive.
Consider `COc1ccccc1N1CCN(C/C(O)=C(\C#N)c2nc(-c3ccccc3)cs2)CC1`, for which the result was inactive.
Then `Cc1cc(C)nc(NC(=O)Cc2cccs2)n1`, with “inactive”.
`Cc1oc(CC(C)C)c(CN2CCCC2)c1C(=O)O`: the outcome was inactive.
In the case of `O=C(O)C1(P(=O)(c2ccccc2)c2ccccc2)CCC1` it was “inactive”; in that of `O=C(O)CCc1nnc2n(Cc3ccc(F)cc3)c(=O)c3ccccc3n12`, “inactive”; in that of `CC1Cc2ccccc2N1C(=O)COC(=O)c1ccc(S(=O)(=O)N(C)C)cc1` (centres undefined), “inactive”.
Then `CCSc1nc(C2CC2)cc(-c2cccs2)c1C#N`, with “inactive”; and `O=c1cc(O)nc(SCc2ccccc2Cl)[nH]1`, with “inactive”.
In the case of `Cc1ccc(-n2nc(-c3ccc(N)cc3)cc2N)cc1` it was “inactive”; in that of `O=C(O)CCS(=O)(=O)c1ccc(-c2ccccc2)cc1`, “inactive”; in that of `Cc1c(Cl)cccc1NC(=O)CSCC(N)=O`, “inactive”.
Take `O=C(NC(NC(=S)Nc1ccc(Cl)cc1)C(Cl)(Cl)Cl)c1ccco1` (centres undefined): the call was inactive.
In the case of `CCC(C)NC(=O)c1cn(CC)c2cc(N3CCN(C)CC3)c(F)cc2c1=O` (centres undefined) it was “inactive”; in that of `NC(=O)C1(NC(=O)[C@@H]2CC3(CC(c4cccc(NC(=O)[C@@H]5CCC(=O)N5)c4)=NO3)CN2C(=O)Cc2ccc(Cl)cc2)CC1` (some centres undefined), “inactive”; in that of `COCCNC(=O)c1ccc(C(=O)NCCOC)s1`, “inactive”.
Then `COc1cc(S(=O)(=O)N2CCCCC2)ccc1NC=O`, with “inactive”; and `CCn1cc(C(=O)OCC(=O)Nc2ccc(S(=O)(=O)N3CCCC3)cc2)c(=O)c2ccc(C)nc21`, with “inactive”.
Then `CCOC(=O)N1CCN(C(=O)c2ccc(NC(=O)c3ccc(C)cc3)cc2)CC1`, with “inactive”.
Turning to `O=C(OCC(=O)c1ccc(S(=O)(=O)N2CCCC2)cc1)C1=COCCO1`, the compound was classed as inactive.
`Cc1nnc(SC(C)C(=O)Nc2ccc(S(=O)(=O)N3CCCCCC3)cc2)s1` (centres undefined): the compound was called inactive.
In the case of `O=C(CCC(=O)c1cccs1)OCC(=O)N1CCN(S(=O)(=O)c2ccccc2)CC1`, the call was inactive.
In the case of `Cc1cc(C)c2c(=O)[nH]c(SCC(=O)Nc3ccc(N(C)C)cc3)nc2n1` it was “inactive”; in that of `Cc1cccc(C(=O)O/N=C2\CCSc3ccc(C)cc32)c1`, “inactive”; in that of `CC1(C)CC(=O)C(C=Nc2ccc(Cl)cn2)=C(O)C1`, “inactive”.
In the case of `CN1CCN(c2cc3c(cc2F)c(=O)c(C(=O)O)cn3CCF)CC1` it was “inactive”.
Then `Cc1cc(C(=O)NCc2ccco2)no1`, with “inactive”; and `CC(C)(C)NS(=O)(=O)c1ccc(CCC(=O)N2CCOCC2)cc1`, with “inactive”.
Consider `CCOC(=O)C1=C(c2ccccc2)N=C2SCC(=O)N2C1c1ccc(O)c(OC)c1` (centres undefined), for which the result was inactive.
Then `COc1ccc(-c2nnc(SCC(=O)NCc3ccco3)o2)cc1`, with “inactive”; and `COc1ccc(-c2csc(NC(=O)C3CCCO3)n2)cc1` (centres undefined), with “inactive”.
Then `CCN(C(C)=O)c1nc(CSc2nnc(NC(C)C)s2)cs1`, with “inactive”.
In the case of `COc1ccc(/C=N/NC(=O)c2ccc3c(c2)OCCO3)cc1[N+](=O)[O-]` it was “inactive”; in that of `O=C(CN1CCCCCC1)Nc1cccc(Br)c1`, “inactive”.
In the case of `O=C(CN1CCCCC1)Nc1cccc(Br)c1`, the compound was called inactive.
Turning to `O=C(c1cccc(S(=O)(=O)N2CCOCC2)c1)N1CCCC1`, the compound was classed as inactive.
In the case of `CCOC(=O)C1=CSC2=NS(=O)(=O)CCN12` it was “inactive”.
Then `CC(=O)N1CCC(N(CCN2CCOCC2)C(=S)Nc2cccc(C)c2C)CC1`, with “inactive”; and `CNc1ncc(Cc2ccccc2)s1`, with “inactive”; and `O=c1cc(CSc2nc(NCc3ccccc3)c3ccccc3n2)nc2ccc(Cl)cn12`, with “inactive”.
In the case of `Cc1nc(N2CCN(Cc3ccccc3)CC2)nc2c1C(=O)CC(C)C2` (centres undefined) it was “inactive”; in that of `CCOC(=O)c1ccc(NC(=O)Nc2cc(C)on2)cc1`, “inactive”; in that of `CCOC(=O)Nc1ccc(C)cc1C`, “inactive”.
As to `CCOC(=O)C1CCCN(C(=O)c2sc3nc(C)nc(N4CCOCC4)c3c2C)C1` (centres undefined), the compound was classed as inactive.
On to `CCCCNC(=O)Oc1cccc(N2CCCC2=O)c1`, for which the compound was called inactive.
In the case of `CCCOc1ccc(C(=O)CCC(=O)OCC(=O)N2CC(=O)Nc3ccccc32)cc1` it was “inactive”; in that of `O=S1(=O)C=CC(Nc2ccccc2)C1` (centres undefined), “inactive”.
In the case of `CC(C)N(Cc1nc(-c2ccccc2)no1)C(=O)CN(C)S(=O)(=O)c1ccccc1` it was “inactive”.
`C[C@H]1COc2c(N3CCN(C)CC3)c(F)cc3c(=O)c(C(=O)O)cn1c23`: the call was inactive.
With `Cc1nc(-c2ccccc2)cc(=O)[nH]1`, the compound was called inactive.
In the case of `Cc1ccc(Oc2nnc(-c3ccccc3)c3ccccc23)cc1`, the compound was classed as inactive.
In the case of `COC(=O)c1cc(C#N)c(Oc2cccc(C)c2C)nc1C` it was “inactive”.
Take `COc1ccc(NC(=O)ON=C2c3ccccc3-c3ccccc32)cc1`: the result was inactive.
Turning to `Cc1ccc(C(=O)Nc2ccccc2C(N)=O)o1`, the result was inactive.
In the case of `NC(=O)c1ccccc1N=Cc1ccccn1` it was “inactive”; in that of `Cc1scc(C(=O)O)c1-c1c(C(=O)O)csc1C`, “inactive”; in that of `COc1cc(OC)c(C(=O)Nc2ccc(S(=O)(=O)Nc3ncccn3)cc2)cc1OC`, “inactive”.
`COC(=O)c1ccc(Sc2ccccc2NS(=O)(=O)c2ccc(C)cc2)nc1`: the compound was classed as inactive.
Then `CN(CC(=O)NCc1cccc(F)c1)C(=O)c1ccco1`, with “inactive”; and `N/C(=N\c1nc2ccccc2o1)NC(=O)c1ccccc1F`, with “inactive”.
Then `CCCOc1ccc(/C=N/O)cc1`, with “inactive”.
In the case of `CC(=O)NC12CC3CC(C1)CC(C(=O)OCC(=O)c1ccc4c(c1)OCCO4)(C3)C2` it was “inactive”.
Take `O=C1CN(C(=O)COC(=O)CCC(=O)c2ccc3c(c2)OCCO3)c2ccccc2N1`: the call was inactive.
In the case of `Cn1c(NCc2cccs2)nc2ccccc21` it was “inactive”; in that of `O=C(CSC1CCCCC1)Nc1ccccc1Br`, “inactive”.
Turning to `CN1CCN(S(=O)(=O)c2ccc(N)cc2)CC1`, the call was inactive.
Then `COc1cc(C=O)ccc1OCCCOc1ccccc1[N+](=O)[O-]`, with “inactive”; and `O=C(CNC(=O)c1ccco1)OCC(=O)c1ccc2c(c1)CCCC2`, with “inactive”.
In the case of `CC(C)(C)C1CCC2(CC1)Nc1cccc3cccc(c13)N2` it was “inactive”; in that of `Cc1ccc(C(=O)NCC(=O)OCC(=O)N2CCCc3ccccc32)cc1`, “inactive”.
